Source: PubChem BioAssay AID1159580 (chemical genetic matrix, 2015)
Several values for one entry are separate records, joined by “and”; a condition that tells them apart may be missing. Equal entries are not always repeated. The whole screen tested about 5,500 compounds, of which about 2,000 (36%) were called active. Roughly 18% stayed inconclusive and do not appear here. Rule as the data show it: active = normalized growth mostly below about 0.91 (no sharp cut-off); inconclusive = no clear call, values can overlap the other calls; inactive = mostly above about 0.92. Some of the results follow.

Test: chemical genetic growth profiling, strain panel (AID 1159580);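 also: tested at 20 µM; growth read once vehicle control cultures reached saturation at 30 °C; 1 = growth at the plate median or of vehicle wells; lower values mean less growth of the strain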
Settings: S. cerevisiae deletion strains, growth OD

Measured: normalized growth

O=C(CCBr)N1CCN(C(=O)CCBr)CC1
inactive: locus YAL013W, strain DEP1, stronger effect = lower value 1 | locus YAL021C, strain ccr4, stronger effect = lower value 1.02 | locus YAL026C, strain drs2, stronger effect = lower value 1.01 | locus YAL030W, strain snc1, stronger effect = lower value 1.02 | locus YBL061C, strain skt5, stronger effect = lower value 1.02 | locus YBR009C, strain hhf1, stronger effect = lower value 1.02 | locus YBR021W, strain FUR4, stronger effect = lower value 0.998 | locus YBR023C, strain chs3, stronger effect = lower value 1.03 | locus YBR171W, strain sec66, stronger effect = lower value 1.04 | locus YBR229C, strain ROT2, stronger effect = lower value 1 | locus YBR231C, strain swc5, stronger effect = lower value 1.02 | locus YBR279W, strain paf1, stronger effect = lower value 1.02 | locus YCL011C, strain gbp2, stronger effect = lower value 1.02 | locus YCL016C, strain dcc1, stronger effect = lower value 1.02 | locus YCL029C, strain bik1, stronger effect = lower value 1 | locus YCL061C, strain MRC1, stronger effect = lower value 1.01 | locus YCL069W, strain vba3, stronger effect = lower value 1.02 | locus YCR088W, strain abp1, stronger effect = lower value 1.01 | locus YDL005C, strain med2, stronger effect = lower value 1.02 | locus YDL035C, strain GPR1, stronger effect = lower value 1.01 | locus YDL040C, strain nat1, stronger effect = lower value 1.02 | locus YDL074C, strain BRE1, stronger effect = lower value 1 | locus YDL101C, strain DUN1, stronger effect = lower value 1.01 | locus YDL134C, strain PPH21, stronger effect = lower value 1.01 | locus YDL185W, strain tfp1, stronger effect = lower value 0.988 | locus YDL192W, strain arf1, stronger effect = lower value 1.01 | locus YDR001C, strain nth1, stronger effect = lower value 1.01 | locus YDR069C, strain doa4, stronger effect = lower value 1.02 | locus YDR101C, strain arx1, stronger effect = lower value 1.01 | locus YDR137W, strain rgp1, stronger effect = lower value 1.05 | locus YDR159W, strain sac3, stronger effect = lower value 1.01 | locus YDR162C, strain NBP2, stronger effect = lower value 1.01 | locus YDR195W, strain ref2 1.02 | locus YDR297W, strain sur2, stronger effect = lower value 1.02 | locus YDR318W, strain mcm21, stronger effect = lower value 0.996 | locus YDR334W, strain swr1, stronger effect = lower value 1.02 | locus YDR335W, strain msn5, stronger effect = lower value 1.02 | locus YDR388W, stronger effect = lower value 0.995 | locus YDR392W, strain spt3, stronger effect = lower value 1.03 | locus YDR502C, strain sam2, stronger effect = lower value 0.998 | locus YEL003W, strain gim4, stronger effect = lower value 1.02 | locus YEL037C, strain rad23, stronger effect = lower value 1.01 | locus YEL061C, strain CIN8 (second series), stronger effect = lower value 1.02 | locus YEL061C, strain CIN8, stronger effect = lower value 1 | locus YER015W, strain faa2, stronger effect = lower value 1.02 | locus YER016W, strain bim1, stronger effect = lower value 1.02 | locus YER110C, stronger effect = lower value 0.993 | locus YER111C, strain swi4, stronger effect = lower value 1.02 | locus YER155C, strain BEM2 (second series), stronger effect = lower value 1.02 | locus YER155C, strain BEM2, stronger effect = lower value 1.01 | locus YER167W, strain BCK2, stronger effect = lower value 1.01 | locus YFR010W, strain ubp6, stronger effect = lower value 1.01 | locus YGL078C, strain dbp3, stronger effect = lower value 0.995 | locus YGL086W, strain mad1, stronger effect = lower value 0.991 | locus YGL167C, strain pmr1, stronger effect = lower value 1.02 | locus YGL173C, strain kem1, stronger effect = lower value 1.02 | locus YGL227W, strain vid30, stronger effect = lower value 1.02 | locus YGL240W, strain doc1, stronger effect = lower value 1.02 | locus YGL248W, strain PDE1, stronger effect = lower value 1 | locus YGL253W, strain hxk2, stronger effect = lower value 1 | locus YGR135W, strain pre9, stronger effect = lower value 0.99 | locus YGR229C, strain SMI1, stronger effect = lower value 0.99 | locus YGR252W, strain gcn5, stronger effect = lower value 0.934 | locus YHR013C, strain ard1, stronger effect = lower value 1.04 | locus YHR027C, strain rpn1, stronger effect = lower value 1.01 | locus YHR030C, strain SLT2, stronger effect = lower value 1.01 and 1 | locus YHR079C, strain IRE1 (second series), stronger effect = lower value 0.995 | locus YHR079C, strain IRE1, stronger effect = lower value 0.997 | locus YHR094C, strain hxt1, stronger effect = lower value 0.996 | locus YHR129C, strain ARP1, stronger effect = lower value 1.01 | locus YHR142W, strain chs7, stronger effect = lower value 1.02 | locus YHR200W, strain rpn10, stronger effect = lower value 0.994 | locus YIL066C, strain RNR3, stronger effect = lower value 1.02 | locus YIL073C, strain SPO22, stronger effect = lower value 1.04 | locus YIL125W, strain kgd1, stronger effect = lower value 0.987 | locus YIR030C, strain dcg1, stronger effect = lower value 1 | locus YJL092W, strain hpr5, stronger effect = lower value 1.01 | locus YJL095W, strain BCK1 (second series), stronger effect = lower value 1.01 | locus YJL095W, strain BCK1, stronger effect = lower value 1.01 and 0.998 | locus YJL115W, strain asf1, stronger effect = lower value 1 | locus YJL129C, strain trk1, stronger effect = lower value 1.02 | locus YJL134W, strain LCB3, stronger effect = lower value 1.01 | locus YJL154C, strain vps35, stronger effect = lower value 1.02 | locus YJL164C, strain tpk1, stronger effect = lower value 1.02 | locus YJL166W, strain qcr8, stronger effect = lower value 1.02 | locus YJL168C, strain set2, stronger effect = lower value 0.998 | locus YJL187C, strain SWE1 (second series), stronger effect = lower value 1.02 | locus YJL187C, strain SWE1, stronger effect = lower value 1.02 | locus YJR043C, strain POL32, stronger effect = lower value 1.01
